PubChem BioAssay
Several values for one entry are separate records, joined by “and”; a condition that tells them apart may be missing. Equal values may be shown once. Activity calls are given as the source filed them. Unless noted, the rule behind the calls is not given here.

Columns and labels:
[1] = stimulators of nuclear beta-catenin in C2C12, primary screen, imaging, WNT3A-conditioned medium, mouse C2C12, NPC library (AID 1117326; in the data active = nuclear beta-catenin stimulation mostly above about 4.2%, no sharp cut-off; inactive = mostly below about 10%); settings: stronger effect = higher value
[2] = stimulators of insulin release from INS-1E, primary screen, cell-based, 5 mM glucose, NPC library (AID 1117329;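 active = compound raises insulin release from rat beta cells at 5 mM glucose, no numeric limit stated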); settings: rat INS-1E insulin secretion, at 10 µM, stronger effect = higher value
[3] = growth inhibition of GSK3B-pretreated HCT116 cells – cell-based, CellTiter-Glo, 0.2 to 20 µM (AID 1117336;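 active = compounds lowering colon cancer cell viability after pretreatment blocking the GSK3B kinase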); settings: HCT116 viability after GSK3B inhibitor, at 20 µM, stronger effect = higher value
[4] = inhibition of endothelial tube formation, primary screen, imaging, VEGF stimulated, CD31 staining, tube area, NPC library (AID 1117340;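 active = compound that reduces growth-factor-driven endothelial tube area in a mixed cell culture, no cutoff stated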); settings: VEGF-stimulated ADSC/ECFC co-culture, at 10 µM, stronger effect = higher value
[5] = glucagon-like peptide 1 release enhancers, primary assay, NCI-H716 cell line, NPC library (AID 1117341;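 active = compound raises GLP1 secretion from the human gut endocrine cells, with no numeric limit stated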); settings: NCI-H716 cells, at 10 µM, stronger effect = higher value
[6] = HCT116 colon cancer cell growth inhibition, primary screen, CellTiter-Glo luminescence, NPC library (AID 1117342;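 active = compounds that lower survival of HCT116 colon cancer cells in the luminescence readout, no numeric limit stated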); settings: at 20 µM (top of the series)
[7] = CellTiter-Glo luminescent readout of SW480 viability loss, NPC library primary (AID 1117343;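 active = compounds that lower viability of the colon cancer cells in the luminescence readout, with no numeric limit stated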); settings: CellTiter-Glo luminescence; at 20 µM (top of the series)
[8] = decreased DLD-1 cellular survival, CellTiter-Glo luminescent readout, NPC compound collection, primary HTS (AID 1117346;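 active = compounds that lower survival of DLD-1 colon cancer cells in the luminescence readout, no cutoff given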); settings: DLD-1 viability, CellTiter-Glo luminescence; at 20 µM (top of the series)
[9] = biological target: 6-phosphogluconate dehydrogenase, decarboxylating (Homo sapiens) (UniProt P52209); assay: 6PGD enzyme inhibitors, primary screen, biochemical, human, recombinant enzyme, NADPH absorbance (AID 1159550;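 active = at least 20% inhibition of 6-phosphogluconate dehydrogenase activity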); settings: recombinant 6PGD, NADPH absorbance 341 nm; at 10 µM; stronger effect = higher value
Sequence of 6-phosphogluconate dehydrogenase, decarboxylating (Homo sapiens) (P52209 whole entry, looked up): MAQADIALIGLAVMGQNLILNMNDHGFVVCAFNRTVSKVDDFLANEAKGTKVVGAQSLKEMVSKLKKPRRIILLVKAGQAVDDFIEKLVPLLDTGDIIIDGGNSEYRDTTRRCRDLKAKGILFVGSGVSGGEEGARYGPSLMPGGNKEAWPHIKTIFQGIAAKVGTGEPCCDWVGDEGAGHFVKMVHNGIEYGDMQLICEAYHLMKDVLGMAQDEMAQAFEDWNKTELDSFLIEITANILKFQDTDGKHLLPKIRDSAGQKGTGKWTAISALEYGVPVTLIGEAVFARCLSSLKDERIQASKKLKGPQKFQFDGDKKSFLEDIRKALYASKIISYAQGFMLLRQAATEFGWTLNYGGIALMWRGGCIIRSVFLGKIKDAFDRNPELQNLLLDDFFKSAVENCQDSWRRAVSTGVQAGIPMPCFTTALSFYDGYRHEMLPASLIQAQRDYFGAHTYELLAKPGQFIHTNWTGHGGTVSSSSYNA

[10] = differential killing of epithelial or mesenchymal cells, primary screen, imaging, PC-3E GFP, TEM4-18 mCherry, co-culture (AID 1345086;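 active = compounds killing one labelled cell type while sparing the other, by normalised counts and ratio limits, not self-fluorescent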;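 for all read-outs here: cells exposed to compound for 72 h before imaging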;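 for red/green cell ratio (normalised): normalised mesenchymal count divided by normalised epithelial count so high means epithelial killing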); settings: imaging cell counts, at 1 µM; for red/green cell ratio (normalised): actives lie on both sides, counts scaled to control wells, 1 = unselective
[11] = survival rescue of mitochondrial mutant cells in low glucose, primary screen, MELAS cybrids, Rieske KO mouse fibroblasts, CellTiter-Glo (AID 1508586;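 active = mean z-score across replicates of 1.96 or higher in either the MELAS or the Rieske mutant cell line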;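 note: z relative to plate mean and SD of compound and empty wells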)
[12] = biological target: NAD(+) hydrolase SARM1 (Homo sapiens) (UniProt Q6SZW1); assay: SARM1 TIR NADase inhibitors, cell lysate, NAD-Glo luminescence (AID 1508614;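 active = compound whose remaining NAD level is above about 45 nM, limit read from the data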;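 note: higher remaining NAD means stronger inhibition of SARM1 NADase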); settings: SAM-TIR HEK293T lysate NADase, at 1 µM, stronger effect = higher value
Sequence of NAD(+) hydrolase SARM1 (Homo sapiens) (Q6SZW1 whole entry, looked up, the tested form may be a part): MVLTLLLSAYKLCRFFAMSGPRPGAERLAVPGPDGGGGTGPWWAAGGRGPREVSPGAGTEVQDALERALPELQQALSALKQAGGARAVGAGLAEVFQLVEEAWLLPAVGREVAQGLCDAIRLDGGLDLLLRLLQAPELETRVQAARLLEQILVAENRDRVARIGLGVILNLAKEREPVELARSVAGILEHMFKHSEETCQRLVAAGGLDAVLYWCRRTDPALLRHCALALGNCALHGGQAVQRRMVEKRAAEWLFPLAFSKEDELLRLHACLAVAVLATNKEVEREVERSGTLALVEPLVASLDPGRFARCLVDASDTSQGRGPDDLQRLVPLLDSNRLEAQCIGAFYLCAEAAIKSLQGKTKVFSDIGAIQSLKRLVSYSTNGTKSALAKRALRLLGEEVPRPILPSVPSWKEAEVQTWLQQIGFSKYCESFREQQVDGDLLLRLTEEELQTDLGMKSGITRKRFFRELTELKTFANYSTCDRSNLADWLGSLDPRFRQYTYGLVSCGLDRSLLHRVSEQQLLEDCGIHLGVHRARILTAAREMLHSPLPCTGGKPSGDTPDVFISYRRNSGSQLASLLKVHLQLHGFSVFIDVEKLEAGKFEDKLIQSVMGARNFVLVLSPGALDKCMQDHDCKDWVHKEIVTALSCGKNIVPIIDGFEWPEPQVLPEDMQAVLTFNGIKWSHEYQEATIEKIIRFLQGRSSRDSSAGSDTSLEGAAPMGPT

[13] = biological target: Mitogen-activated protein kinase 7 (Homo sapiens) (UniProt Q13164); assay: ERK5 transactivation activators in reporter cells, primary screen, cell-based, HTS (AID 1508626;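 active = luciferase signal above three times the same-plate solvent-only control wells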;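 note: luciferase driven by Gal4-ERK5 fusion binding five Gal4 sites before minimal TATA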); settings: HeLa Gal4-ERK5 transactivation, 18 h, at 5 µM, stronger effect = higher value
Sequence of Mitogen-activated protein kinase 7 (Homo sapiens) (Q13164 whole entry, looked up, the tested form may be a part): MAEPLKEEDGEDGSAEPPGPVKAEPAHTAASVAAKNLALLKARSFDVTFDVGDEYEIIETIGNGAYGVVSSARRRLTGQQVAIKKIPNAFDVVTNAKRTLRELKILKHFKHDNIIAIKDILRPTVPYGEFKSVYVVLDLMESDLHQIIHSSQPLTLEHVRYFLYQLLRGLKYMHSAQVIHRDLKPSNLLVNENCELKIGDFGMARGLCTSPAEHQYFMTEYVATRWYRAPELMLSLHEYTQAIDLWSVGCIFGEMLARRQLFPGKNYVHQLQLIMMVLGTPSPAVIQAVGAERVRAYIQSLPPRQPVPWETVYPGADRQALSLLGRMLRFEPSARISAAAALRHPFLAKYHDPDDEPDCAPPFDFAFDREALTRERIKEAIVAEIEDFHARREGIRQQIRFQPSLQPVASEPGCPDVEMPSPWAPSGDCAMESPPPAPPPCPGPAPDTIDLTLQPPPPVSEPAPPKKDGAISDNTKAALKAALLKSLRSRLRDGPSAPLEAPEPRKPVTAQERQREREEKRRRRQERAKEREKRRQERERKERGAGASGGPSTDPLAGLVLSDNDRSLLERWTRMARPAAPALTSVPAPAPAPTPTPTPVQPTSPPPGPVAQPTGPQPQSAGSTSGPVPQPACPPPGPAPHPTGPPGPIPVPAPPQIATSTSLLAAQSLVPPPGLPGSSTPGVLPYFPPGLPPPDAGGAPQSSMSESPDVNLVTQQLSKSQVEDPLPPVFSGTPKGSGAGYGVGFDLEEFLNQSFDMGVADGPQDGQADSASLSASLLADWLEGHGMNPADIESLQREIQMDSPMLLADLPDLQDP

F380Y = assay: modulators of BK channel variants, profiling panel, selectivity assay, cell-based, U2OS BacMam, thallium flux, beta subunits (AID 1259406;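 active = thallium flux through the channel raised or lowered by more than 3 SD from vehicle-only wells, actives on both sides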;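 note: initial slope of Thallos dye fluorescence rise after thallium is added; log ratio against the mean of 0.3% DMSO vehicle wells on the same plate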); settings: at 30 µM
[14] = liver-stage malaria parasite growth inhibition, primary screen, cell-based, HepG2, luciferase luminescence, HepG2 viability (AID 624349; in the data active = parasite load remaining mostly below about 12%, no sharp cut-off; inactive = mostly above about 10%;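 note: 100% = mean of DMSO negative control wells on the same plate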); settings: P. berghei liver stage in HepG2, luciferase luminescence, concentration not given here; parasite load remaining: stronger effect = lower value; viability: measured here: HepG2 viability without parasites
[15] = Cy5 fluorescence interference with SSB-bound oligo, artefact control for HCV NS3 helicase inhibitor project, biochemical, NIH Clinical Collection, E. coli SSB (AID 743268)
[16] = system: Hepatitis C virus NS3 helicase; assay: HCV NS3 helicase inhibitors, primary screen, biochemical, fluorescence polarization, NIH Clinical Collection (AID 743270); settings: NS3 helicase binding to Cy5-dT15 DNA, stronger effect = higher value, concentration not given here
[17] = biological target: Single-stranded DNA-binding protein (Escherichia coli (strain K12)) (UniProt P0AGE0); assay: E. coli SSB displacement from DNA, counter-screen for HCV NS3 helicase inhibitor project, biochemical, fluorescence polarization, NIH Clinical Collection (AID 743271; in the data active = inhibition above about 28%); settings: stronger effect = higher value, concentration not given here
[18] = fluorescence interference in NS3h assay format, artefact control for HCV NS3 helicase inhibitor project, biochemical, NIH Clinical Collection (AID 743272); settings: fluorescence interference counterscreen, stronger effect = lower value;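 note: HCV NS3 helicase with a Cy5 labelled single stranded DNA probe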
[19] = sensitizers of A549 cells to miR-34 induction, primary screen, imaging, A549 dox-inducible miR-34, nuclei and caspase counts (AID 1347080;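 active = compounds whose cell count with miR-34 switched on is under 0.7 times the count with it off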); settings: A549 miR-34 inducible, Hoechst nuclei count, 48 h
[20] = measured here: epithelial PC-3E GFP cell survival
[21] = measured here: mesenchymal TEM4-18 mCherry cell survival
[22] = MELAS cybrid survival, CellTiter-Glo 48 h, stronger effect = higher value
[23] = Rieske KO mouse fibroblast survival, CellTiter-Glo 72 h

COc1cc2nc(N3CCN(C(=O)c4ccco4)CC3)nc(N)c2cc1OC
nuclear beta-catenin stimulation ([1]; at 10 µM): 47.5% (active)
nuclear beta-catenin stimulation ([1]; stimulation, at 2 µM): 7.8%
insulin secretion stimulation [2]: 0.2% (inactive)
viability decrease [3]: 80.9% (active)
tube area decrease [4]: -2.7% (inactive)
GLP1 secretion stimulation [5]: 9.5% (inactive)
inhibition of viability [6]: 46.9% (inactive)
viability decrease (inhibition) [7]: 120% (active)
viability decrease (inhibition) [8]: 78.7% (active)
inhibition [9]: 8.49% (inactive)
red/green cell ratio (normalised) [10]: 1.27 (inactive)
normalised cell number [10, 20]: 0.98
normalised cell number [10, 21]: 1.25
z-score [11, 22]: 1.14 and 0.169 (inactive)
z-score [11, 23]: 2.19 and 0.838
remaining NAD [12]: 10 nM (inactive)
luciferase signal [13]: 128 AU (inactive)
log fold change Tl+ flux (F380Y): 0.00597 (inactive)

C[C@@H](O)[C@H]1C(=O)N2C(C(=O)O)=C(S[C@@H]3CN[C@H](C(=O)N(C)C)C3)[C@H](C)[C@H]12
parasite load remaining [14]: 81% (inactive) and 101% (inactive) and 24.6% (inactive)
viability [14]: 74.6% and 72.6% and 92%
fluorescence ratio [15]: 1.04 (inactive)
inhibition [16]: 2.77% (inactive)
inhibition [17]: -0.87% (inactive)
fluorescence ratio [18]: 0.99 (inactive)
nuclear beta-catenin stimulation ([1]; at 10 µM): -1.7% (inactive) and -0.1% (inactive)
nuclear beta-catenin stimulation ([1]; stimulation, at 2 µM): 1% and 0.5%
insulin secretion stimulation [2]: 1.9% (inactive) and 2% (inactive)
viability decrease [3]: -24.1% (inactive) and -19.8% (inactive)
tube area decrease [4]: -3.2% (inactive) and 11.7% (inactive)
GLP1 secretion stimulation [5]: -1.2% (inactive) and -6.2% (inactive)
inhibition of viability [6]: 3.6% (inactive) and 6.7% (inactive)
viability decrease (inhibition) [7]: 9.5% (inactive) and 15.1% (inactive)
viability decrease (inhibition) [8]: -2.2% (inactive) and -3.6% (inactive)
fold change ([19]; stronger effect = lower value, cell number ratio, induced over uninduced): 0.969 (inactive) and 0.909 (inactive)
fold change ([19]; measured here: relative caspase fold change +Dox/-Dox): 0.61 and 1.16
cell count ([19]; measured here: total cells with miR-34 induction, stronger effect = lower value): 9470 and 9550
cell count ([19]; measured here: total cells without miR-34 induction): 9770 and 10500
z-score [11, 22]: 0.815 (inactive) and 0.0614 (inactive)
z-score [11, 23]: 1.23 and -0.866
remaining NAD [12]: 10 nM (inactive)
log fold change Tl+ flux (F380Y): 0.000985 (inactive)

COc1ccccc1N1CCN(CCCNc2cc(=O)n(C)c(=O)n2C)CC1
parasite load remaining [14]: 53.4% (inactive) and 119% (inactive) and 80.7% (inactive)
viability [14]: 95.1% and 83.4% and 78.9%
fluorescence ratio [15]: 0.99 (inactive)
inhibition [16]: -2.77% (inactive)
inhibition [17]: -1.64% (inactive)
fluorescence ratio [18]: 0.96 (inactive)
nuclear beta-catenin stimulation ([1]; at 10 µM): 4.3% (inactive)
nuclear beta-catenin stimulation ([1]; stimulation, at 2 µM): 0.2%
insulin secretion stimulation [2]: 1.1% (inactive)
viability decrease [3]: 1.1% (inactive)
tube area decrease [4]: 1% (inactive)
GLP1 secretion stimulation [5]: -0.1% (inactive)
inhibition of viability [6]: 10.8% (inactive)
viability decrease (inhibition) [7]: -11.2% (inactive)
viability decrease (inhibition) [8]: -9.9% (inactive)
inhibition [9]: -3.41% (inactive)
red/green cell ratio (normalised) [10]: 1.12 (inactive)
normalised cell number [10, 20]: 0.91
normalised cell number [10, 21]: 1.01
z-score [11, 22]: -0.289 (inactive) and 0.285 (inactive)
z-score [11, 23]: 0.041 and 0.0737
remaining NAD [12]: 10 nM (inactive)
luciferase signal [13]: 40 AU (inactive)
log fold change Tl+ flux (F380Y): -0.0416 (inactive)

Nc1c2c(nc3ccccc13)CCCC2
fluorescence ratio [15]: 0.95 (inactive)
inhibition [16]: -4.36% (inactive)
inhibition [17]: -0.1% (inactive)
fluorescence ratio [18]: 0.85 (inactive)
nuclear beta-catenin stimulation ([1]; at 10 µM): 1.3% (inactive)
nuclear beta-catenin stimulation ([1]; stimulation, at 2 µM): 2.2%
insulin secretion stimulation [2]: 32.7% (active)
viability decrease [3]: 2.75% (inactive)
tube area decrease [4]: 19% (inactive)
GLP1 secretion stimulation [5]: 13% (inactive)
inhibition of viability [6]: 4.9% (inactive)
viability decrease (inhibition) [7]: 22.5% (inactive)
viability decrease (inhibition) [8]: 3.1% (inactive)
inhibition [9]: -0.369% (inactive)
red/green cell ratio (normalised) [10]: 1.47 (inactive)
normalised cell number [10, 20]: 0.89
normalised cell number [10, 21]: 1.3
z-score [11, 22]: 0.221 (inactive) and 0.852 (inactive)
z-score [11, 23]: 0.161 and -0.102
remaining NAD [12]: 10 nM (inactive)
luciferase signal [13]: 164 AU (inactive)
log fold change Tl+ flux (F380Y): 0.0646 (inactive)
